About 83,000 compounds went through this panel and 20% of them were active in at least one assay; those are over-represented in the sample as a whole.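 Note: values are percent growth. 100 is the growth of untreated cells, values between 100 and 0 indicate rising inhibition; between -100 and 0 indicates cell death.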 Values without a mark were called inactive. Activity calls are given as the source filed them. Rule for the calls: active = growth percent below 10; inactive = the rest.
Legend:
Assay in all cases: NCI-60 one-dose screen, 48 h (100 = growth as untreated, 0 = no growth, -100 = all killed)
Conditions in all cases: 10 µM unless noted
[1] = test system: SR leukemia
[2] = test system: RPMI-8226 leukemia
[3] = test system: OVCAR-8 ovarian
[4] = test system: OVCAR-4 ovarian
[5] = test system: SK-OV-3 ovarian
[6] = test system: IGROV1 ovarian
[7] = test system: OVCAR-3 ovarian
[8] = test system: T-47D breast
[9] = test system: BT-549 breast
[10] = test system: MDA-MB-435 melanoma
[11] = test system: SW-620 colon
[12] = test system: MCF7 breast
[13] = test system: HCT-116 colon
[14] = test system: HCC-2998 colon
[15] = test system: KM12 colon
[16] = test system: HS 578T breast
[17] = test system: NCI/ADR-RES ovarian
[18] = test system: OVCAR-5 ovarian

Structure (SMILES): Cc1c2c(cn1Cc1ccccc1)CCc1cn(C)nc1-2
- growth [1]: 53.2%
- growth [2]: 40.9%
- growth [3]: 86.5%
- growth [4]: 55.4%
- growth [5]: 108%
- growth [6]: 102%
- growth [7]: 107%
- growth [8]: 87.9%
- growth [9]: 74.4%
- growth [10]: 104%
- growth [11]: 109%
- growth [12]: 85.2%
- growth [13]: 74.3%
- growth [14]: 97.6%
- growth [15]: 99.9%

Structure (SMILES): COC(=O)Nc1nc2ccc(C(=O)C3CC3)cc2[nH]1
- growth [1]: -21.7% (active)
- growth [2]: -19.7% (active)
- growth [3]: 8.29% (active)
- growth [4]: 44.7%
- growth [5]: 22.7%
- growth [6]: -59.4% (active)
- growth [7]: -61.7% (active)
- growth [16]: -17.7% (active)
- growth [17]: 9.11% (active)
- growth [8]: 57.1%
- growth [9]: 74.9%
- growth [10]: -63.7% (active)
- growth [11]: 20.6%
- growth [12]: 4.01% (active)
- growth [13]: 9.29% (active)
- growth [14]: -12.7% (active)
- growth [15]: -0.0812% (active)

Structure (SMILES): CN(C)c1ccc(/C=C2\C=C(c3ccccc3)N(CCc3ccccc3)C2=O)cc1
- growth [1]: 23.5%
- growth [2]: 93%
- growth [3]: 11.7%
- growth [4]: -11.6% (active)
- growth [5]: 60.9%
- growth [6]: 70.2%
- growth [7]: 62.3%
- growth [16]: 19.1%
- growth [17]: 48.6%
- growth [8]: 82.3%
- growth [9]: 71.3%
- growth [10]: 95.3%
- growth [11]: 61.4%
- growth [12]: 60%
- growth [13]: 42.2%
- growth [14]: 75.5%
- growth [15]: 89.8%

Structure (SMILES): CCn1c(Sc2nnc(Nc3ccccc3)s2)nc2c1c(=O)n(C)c(=O)n2C
- growth [1]: 103%
- growth [2]: 122%
- growth [3]: 103%
- growth [4]: 96.5%
- growth [6]: 91.4%
- growth [7]: 110%
- growth [16]: 99.3%
- growth [17]: 89.6%
- growth [9]: 87.1%
- growth [10]: 103%
- growth [11]: 97.6%
- growth [12]: 98.6%
- growth [13]: 94.7%
- growth [14]: 92.7%
- growth [15]: 110%

Structure (SMILES): Cc1ccc(NC(=O)C(Cl)Cl)cc1
- growth [1]: 97.2%
- growth [2]: 97%
- growth [18]: 98.5%
- growth [4]: 116%
- growth [5]: 105%
- growth [6]: 95.4%
- growth [7]: 112%
- growth [16]: 102%
- growth [17]: 99.9%
- growth [8]: 96.6%
- growth [9]: 110%
- growth [10]: 107%
- growth [11]: 106%
- growth [12]: 94.6%
- growth [13]: 96.5%
- growth [14]: 115%
- growth [15]: 104%

Structure (SMILES): Nc1ccc2c(S(=O)(=O)O)ccc(S(=O)(=O)O)c2c1
- growth [1]: 83.4%
- growth [2]: 95.7%
- growth [3]: 91.6%
- growth [4]: 99.9%
- growth [5]: 95.6%
- growth [6]: 82.5%
- growth [7]: 117%
- growth [8]: 82.5%
- growth [10]: 107%
- growth [11]: 106%
- growth [12]: 93.1%
- growth [13]: 93.9%
- growth [14]: 98.7%
- growth [15]: 110%

Structure (SMILES): COc1cc2nc(Nc3ccc(F)cc3)nc(N)c2cc1OC
- growth [1]: 64.2%
- growth [2]: 76.8%
- growth [3]: 93.1%
- growth [4]: 97.7%
- growth [5]: 110%
- growth [6]: 107%
- growth [7]: 91.3%
- growth [16]: 111%
- growth [17]: 87.6%
- growth [8]: 83.2%
- growth [9]: 93.9%
- growth [10]: 96.2%
- growth [11]: 103%
- growth [12]: 82.9%
- growth [13]: 89.4%
- growth [14]: 113%
- growth [15]: 94.7%

Structure (SMILES): Cc1ccc2c(n1)C(=O)C(Oc1ccc(F)cc1)=CC2=O
- growth [1]: 64.6%
- growth [2]: 43.4%
- growth [3]: 87%
- growth [18]: 111%
- growth [6]: 109%
- growth [7]: 73.2%
- growth [16]: 105%
- growth [17]: 97.1%
- growth [8]: 40%
- growth [9]: 85.4%
- growth [10]: 101%
- growth [11]: 84.7%
- growth [12]: 81.1%
- growth [13]: 90.8%
- growth [14]: 108%
- growth [15]: 101%

Structure (SMILES): Cc1cc(Cc2cc(C)cc(C(C)(C)C)c2O)c(O)c(C(C)(C)C)c1
- growth [1]: -7.3% (active)
- growth [2]: 32.2%
- growth [3]: 33.9%
- growth [4]: 48.5%
- growth [5]: 51.9%
- growth [6]: 47.5%
- growth [7]: 38.5%
- growth [8]: 9.69% (active)
- growth [9]: 74.1%
- growth [10]: 52.2%
- growth [11]: 39.8%
- growth [12]: 12.8%
- growth [13]: 8.68% (active)
- growth [14]: 31.6%
- growth [15]: 29.8%

Structure (SMILES): COc1cc(C(=O)/C=C/c2c(C(F)(F)F)nc3ccccn23)cc(OC)c1OC
- growth [1]: -9.2% (active)
- growth [2]: -14.6% (active)
- growth [3]: 3.68% (active)
- growth [4]: 8.45% (active)
- growth [5]: -1.92% (active)
- growth [6]: 9.02% (active)
- growth [7]: -57.3% (active)
- growth [8]: 8.03% (active)
- growth [9]: 10.4%
- growth [10]: -10.2% (active)
- growth [11]: -29.6% (active)
- growth [12]: -44.7% (active)
- growth [13]: -84.3% (active)
- growth [14]: -97.2% (active)
- growth [15]: -82.7% (active)

Structure (SMILES): CCOc1ccc(-c2nc3ccc(-c4nc5ccc(N6CCN(C)CC6)cc5[nH]4)cc3[nH]2)cc1OCC
- growth [1]: 8.73% (active)
- growth [2]: 45.8%
- growth [3]: 14.8%
- growth [18]: 44.4%
- growth [6]: 50.5%
- growth [7]: -13.3% (active)
- growth [16]: 11.1%
- growth [17]: 104%
- growth [8]: 15.2%
- growth [9]: -29.5% (active)
- growth [10]: -2.53% (active)
- growth [11]: 0.486% (active)
- growth [12]: 7.04% (active)
- growth [13]: -3.06% (active)
- growth [14]: -15.9% (active)
- growth [15]: 43%

Structure (SMILES): CC1(C)CC(=O)c2c(ccc(C(=O)C[C@H](N)CO)c2N)O1
- growth [1]: 16.7%
- growth [2]: 13%
- growth [3]: 32.4%
- growth [4]: 69.8%
- growth [6]: 34.7%
- growth [7]: 7.02% (active)
- growth [16]: 82.4%
- growth [17]: 70.5%
- growth [8]: 53.8%
- growth [9]: 25%
- growth [10]: 52.3%
- growth [12]: 13.3%
- growth [14]: 9.33% (active)
- growth [15]: 16%

Structure (SMILES): COc1ccc(-c2nc3sc4c(c3c(=O)[nH]2)CCCC4)c2ccccc12
- growth [1]: 7.04% (active)
- growth [2]: 11.5%
- growth [3]: 12.8%
- growth [4]: -7.19% (active)
- growth [5]: 33.7%
- growth [6]: 37.5%
- growth [7]: -64.5% (active)
- growth [16]: -0.402% (active)
- growth [17]: 5.34% (active)
- growth [10]: -70.3% (active)
- growth [11]: 18.9%
- growth [12]: 9.63% (active)
- growth [13]: 10.7%
- growth [14]: 12.3%
- growth [15]: 7.22% (active)

Structure (SMILES): O=C1Nc2ccccc2SC1C1SC(=S)N(Cc2ccccc2)C1=O (stereo unspecified)
- growth [1]: -12.1% (active)
- growth [2]: -21.7% (active)
- growth [18]: 104%
- growth [4]: 59.8%
- growth [5]: 118%
- growth [6]: 96.5%
- growth [7]: -5.62% (active)
- growth [16]: 27%
- growth [17]: 104%
- growth [8]: 24.1%
- growth [9]: 42.4%
- growth [10]: 0.237% (active)
- growth [11]: 20.9%
- growth [12]: 17.8%
- growth [13]: 42.8%
- growth [14]: 136%
- growth [15]: -48.5% (active)

Structure (SMILES): CCc1cc(Cc2cc(CC)cc(C(C)(C)C)c2O)c(O)c(C(C)(C)C)c1
- growth [1]: -13.6% (active)
- growth [2]: 7.4% (active)
- growth [3]: 20.4%
- growth [4]: 14.3%
- growth [5]: 20.6%
- growth [6]: 36.3%
- growth [7]: 32.1%
- growth [8]: -0.979% (active)
- growth [9]: 40.5%
- growth [10]: 18.4%
- growth [11]: 23.3%
- growth [12]: 11.2%
- growth [13]: 6.96% (active)
- growth [14]: 4.71% (active)
- growth [15]: 19.4%

Structure (SMILES): CC/C=C/[C@@H]1C=C[C@@H]2CCC[C@H]2[C@@H]1CC[C@H](O)[C@H](C)N
- growth [1]: -40.1% (active)
- growth [2]: -50.2% (active)
- growth [18]: -29% (active)
- growth [4]: 32.8%
- growth [5]: -15.9% (active)
- growth [6]: 1.42% (active)
- growth [7]: -64.8% (active)
- growth [16]: -44.3% (active)
- growth [17]: -33.4% (active)
- growth [8]: -45.4% (active)
- growth [9]: 85.9%
- growth [10]: -89.3% (active)
- growth [11]: -67.2% (active)
- growth [12]: -85.8% (active)
- growth [13]: -76.2% (active)
- growth [14]: -88.6% (active)
- growth [15]: -85.1% (active)

Structure (SMILES): O=C(Nc1ccccc1Cl)OCCN1CCOCC1
- growth [1]: 103%
- growth [2]: 101%
- growth [3]: 107%
- growth [4]: 110%
- growth [5]: 112%
- growth [6]: 107%
- growth [7]: 105%
- growth [16]: 120%
- growth [17]: 104%
- growth [8]: 101%
- growth [9]: 72.2%
- growth [10]: 107%
- growth [11]: 104%
- growth [12]: 105%
- growth [13]: 73.8%
- growth [14]: 99.6%
- growth [15]: 102%

Structure (SMILES): O=C(Nc1ccccn1)[C@H](O)[C@@H](O)C(=O)N1CCOCC1
- growth [1]: 120%
- growth [2]: 106%
- growth [18]: 118%
- growth [4]: 123%
- growth [5]: 105%
- growth [6]: 105%
- growth [7]: 107%
- growth [16]: 104%
- growth [17]: 104%
- growth [8]: 100%
- growth [9]: 114%
- growth [10]: 111%
- growth [11]: 110%
- growth [12]: 110%
- growth [13]: 99.3%
- growth [14]: 116%
- growth [15]: 108%

Structure (SMILES): Cc1c2c(cn1Cc1ccccc1)CCc1cn[nH]c1-2
- growth [1]: 51.6%
- growth [2]: 70.8%
- growth [3]: 94.6%
- growth [4]: 81.3%
- growth [5]: 114%
- growth [6]: 84.5%
- growth [7]: 100%
- growth [8]: 90.3%
- growth [9]: 96.5%
- growth [10]: 26.8%
- growth [11]: 95.8%
- growth [12]: 81.5%
- growth [13]: 89.5%
- growth [14]: 86.1%
- growth [15]: 78.8%

Reference: PubChem BioAssay (NCI)
